Most compounds without a hit are left out; they make up all but 6.2% or so of the library.
Lassa entry inh: blocks Lassa virus binding to or entry into cells; Potency, µM (top dose mostly 37.9 µM), inactives show at the top dose activity change, negative = inhibition, most hits filed as inhibitors; Lassa virus pseudotype entry inhibition, cell reporter; hit rate 1.2% among 300,000; calls by dose curve; tested in HEK293 cells; further: potency means the concentration at half of the fitted maximal effect; nearly all actives have a fitted effect of over 50% in size
FMDV inh: foot and mouth disease virus antiviral activity; FMDV antiviral cell-based qHTS; Potency, µM (highest dose often 57.9 µM), without a hit: top-dose activity change, negative = inhibition, most hits filed as inhibitors; hit rate 1.2% among 410,000; AID 1159524; calls by dose curve; tested in HEK293T cells; further: read-out not given here; potency means the concentration at half of the fitted maximal effect; nearly all actives have a fitted effect of over 45% in size
HCMV antiviral: inhibitors of human cytomegalovirus | HFF cells, HCMV-luciferase reporter, 72 h; active compounds read low | activity change, negative = inhibition, % at 57.5 µM | hit rate 4.5% among 410,000; in the data active means activity change below about -60%; inconclusive means no clear call, values can overlap the other calls; inactive means above about -39%
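Screen run at 2 compound doses on HFFs infected with reporter HCMV, MOI 1 PFU/cell. Luciferase activity from cell lysates at 72 h post infection gave inhibition relative to buffer-only and Salinomycin wells.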
MARV entry inh: blocks Marburg virus binding to or entry into cells | AID 540276 | Marburg virus pseudotyped entry inhibition, cell reporter | Potency, µM (series often up to 37.8 µM), inactives show at the top dose activity change, negative = inhibition, hits mostly inhibitors | hit rate 1.8% among 300,000; calls by dose curve; tested in HEK293 cells; further: potency means the concentration at half of the fitted maximal effect
The depositor's hits bear a star; ? = inconclusive; / = no result given; [ ] = remark or other dose. On the % scale 0 is the no-effect control and ±100 the full control effect.

SMILES | Lassa entry inh | FMDV inh | HCMV antiviral | MARV entry inh
C/C(=N\NC(=O)c1ccc(NS(=O)(=O)c2cccs2)cc1)c1cccs1 | 18% | 21% | -83* | 3%[46.1 µM]
CCc1cccc(NC(=O)c2ccc(CN3C(=O)C(C)=C(c4ccc(OC)cc4)S3(=O)=O)cc2)c1 | ? | -16% | -16 | /
CCOc1ccc(C(C)(C)COCc2cccc(Oc3ccccc3)c2)cc1 | / | / | -8 | /
O=C(O)c1cccc(NS(=O)(=O)c2ccc(Cl)c(C(=O)Nc3cccc([N+](=O)[O-])c3)c2)c1 | 9% | 1% | 36 | 1%
COc1cccc(/C=C2\SC(=S)N(CCCC(=O)N3CCCCC3CCO)C2=O)c1 (stereo unspecified) | / | -18% | -110* | /
COc1ccc(C(=O)Nc2cc3c(cc2OC)CCCC3)cc1Br | 32% | -15% | -17 | ?
Cc1sc2ncnc(NCCc3ccc(S(N)(=O)=O)cc3)c2c1C | ? | 11µM* | -76* | ?
N#C/C(=C\c1ccc(Sc2ccccc2)o1)c1nc2ccccc2[nH]1 | ? | -16% | -1 | 6%
CN(C)c1ccc(C(=O)OCC(=O)N2CCCC2)cc1 | -3% | 42% | 7 | ?
COc1ccc(OC)c2[nH]c(=O)c(CCNS(=O)(=O)c3ccccc3)cc12 | 1% | -23% | -7 | 0%
O=C(c1cccc(Cl)c1)N1CCC(=O)N(C(COCc2ccccc2)Cc2ccccc2)CC1 (stereo unspecified) | 4.6µM* | -20% | 14 | ?
Cc1ccnc(NC(=O)Cc2ccc(-c3ccccc3)cc2)c1 | / | 54% | -90* | /
O=C(c1ccc(Cl)c([N+](=O)[O-])c1)N(Cc1ccc(Cl)cc1)C1CCS(=O)(=O)C1 (stereo unspecified) | -12% | 12% | -60* | ?
CC(C)Cc1nn2c(=O)cc(COC(=O)c3cccc(NC(=O)c4cccs4)c3)nc2s1 | 12%[46.1 µM] | -1% | -36 | /
CCOc1ccc(N2C(=O)C(=O)/C(=C(/O)c3ccccc3)C2c2ccccc2[N+](=O)[O-])cc1 (stereo unspecified) | 3% | -19% | -73* | ?
CCN(CC)C(=O)c1sc(NC(=O)c2nc3ncccn3n2)c(C(=O)OC)c1C | 5%[46.1 µM] | 0% | -15 | -23%[46.1 µM]
Fc1ccc(-c2noc3ncnc(Nc4ccc(F)cc4F)c23)cc1 | -29%[46.1 µM] | -14% | -21 | /
CCc1ccc(-n2nc(C)c3c(C)cc(=O)n(CC(=O)N(CC)Cc4ccccc4)c32)cc1 | -9%[46.1 µM] | 0% | 21 | /
Cc1ccccc1C(=O)NC(C)c1nnc2n1CCN(Cc1ccc(F)cc1)CC2 (stereo unspecified) | / | -1% | / | /
CC(C)c1ccc(N2C(=O)CSC23C(=O)N2CCCc4cccc3c42)cc1 (stereo unspecified) | -1% | 0% | -111* | 8%
CC(=O)Nc1ccc(S(=O)(=O)N2CCN(C(=O)N3CCCCCC3)CC2)cc1 | ? | -15% | -69* | ?
CCc1ccc(C(=O)CN(C#N)c2nc(C)cc(C)n2)cc1 | ? | -11% | ? | 11µM*
Cc1ccccc1Cn1cc(NC(=O)c2cc3nc(-c4ccco4)cc(C(F)(F)F)n3n2)cn1 | -5% | ? | -28 | -10%
NC(N)=N/N=C(\N=Nc1ccccc1)c1ccc(Cl)cc1 | 16µM* | 9% | 207 | ?
Cc1ccc(C)c(NC(=O)Cn2c(=O)n(CCC(=O)NCc3ccc4c(c3)OCO4)c(=O)c3ccccc32)c1 | -2%[46.1 µM] | 13% | -2 | -7%[46.1 µM]
SMILES | Lassa entry inh | FMDV inh | HCMV antiviral | MARV entry inh
CCCCCc1c2c(cc(O)c1C(=O)O)OC(=O)c1cc(C(=O)CCCC)c(OC)cc1O2 | / | ? | 6 | /
O=C1c2cccc3c([N+](=O)[O-])ccc(c23)C(=O)N1O | / | ? | 15 | /
C=C(C(=O)c1ccccc1)C(C(=C)C(=O)c1ccccc1)c1ccc(OC)cc1 | / | 28µM* | -100* | /
COCC1CCCN(Cc2ccc3c(c2)CN(C(=O)c2cc(-c4ccccc4)n[nH]2)CCO3)C1 (stereo unspecified) | / | -20% | / | /
CCC(C)(C)c1ccc(OCCCC[n+]2cccc(C)c2)c(C(C)(C)CC)c1 | ? | 32µM* | -101* | ?
CCCCOc1ccc(CN=C(N)N)cc1Cl | / | ? | -20 | /
COc1ccc(CCC(=O)NCCc2csc(-c3cccc(F)c3)n2)cc1 | 11%[46.1 µM] | -16% | 17 | /
Cc1nc2ccc(NC(=O)N(C)c3ccccc3)cc2s1 | ? | -2% | 36 | 27%[46.1 µM]
COc1ccc(N=C2NN=C(c3c(C)[nH]c4ccccc34)CS2)cc1 | ? | -16% | ? | 11µM*
COc1cc(C(=O)c2cc3c(cc2C)OCO3)cc(OC)c1OC | / | -7% | -68* | /
Oc1ccccc1/C=N/NC(=S)NCCc1ccccc1 | 1%[46.1 µM] | 12% | -70* | ?
Cn1c(NC(=O)c2cccc(Cn3cc(Cl)cn3)c2)nc2ccccc21 | ? | 19% | 29 | -7%
C[C@H]1[C@@H](NS(=O)(=O)c2cn(C)cn2)CC[C@@]23CCCN2C(=O)CCC[C@@H]13 | / | / | -102* | /

Source: PubChem (National Center for Advancing Translational Sciences (NCATS))
